# Test results published in the antibiotic and cytotoxicity screens of Wong et al. (2023).
# In all, about 39,000 compounds went through this assay and about 1,500 (3.8%) were called active. The full list was thinned out, with actives kept by preference.
# Tested on: HSkMC (human skeletal muscle cells)
# Assay: cytotoxicity call (relative viability < 0.9)
# Settings: 10 µM
row,Compound,cytotoxicity call
1,COc1ccc(CN(C)C[C@@H]2Oc3ccc(NC(=O)C4CC4)cc3CC(=O)N([C@@H](C)CO)C[C@@H]2C)cc1,inactive
2,C[C@@H]1CCCCO[C@H](CN(C)C(=O)Nc2cccc3ccccc23)[C@@H](C)CN([C@@H](C)CO)C(=O)c2cc(NS(=O)(=O)c3cn(C)cn3)ccc2O1,inactive
3,Cc1noc(C)c1NC(=O)Nc1ccc2c(c1)C(=O)N([C@@H](C)CO)C[C@H](C)[C@@H](CN(C)C(=O)Nc1cccc3ccccc13)OCCCC[C@H](C)O2,inactive
4,CC(=O)N1CCc2nc(N)sc2C1,inactive
5,CC(C)(C)C1CCC(OC[C@@H](O)CN2CCC(CN3C(=O)c4cccc5cccc(c45)C3=O)CC2)CC1 (stereo not given in full),active
6,CCCN(C)C[C@H]1OCCCC[C@H](C)Oc2ccc(NC(=O)NC3CCCCC3)cc2C(=O)N([C@@H](C)CO)C[C@H]1C,inactive
7,COc1ccc2c3c([nH]c2c1)[C@H](CO)N(C[C@]13CCN(CC1)C(=O)Nc1ccccc1)C(=O)Nc1ccc(cc1)F,inactive
8,C[C@@H]1CCCCO[C@@H](CN(C)Cc2ccc(Cl)c(Cl)c2)[C@H](C)CN([C@H](C)CO)C(=O)c2cc(NC(=O)c3ccccc3)ccc2O1,active
9,C[C@@H]1CN([C@@H](C)CO)S(=O)(=O)c2ccc(-c3ccc(F)cc3)cc2O[C@@H]1CN(C)S(C)(=O)=O,inactive
10,C[C@H](CO)N1C[C@H](C)[C@@H](CN(C)Cc2ccc(-c3ccccc3)cc2)Oc2ccc(NS(=O)(=O)c3ccccc3)cc2C1=O,inactive
11,COC(=O)CCCCCCC(=O)Nc1ccc([C@H]2O[C@@H](CSc3nc(-c4ccccc4)c(-c4ccccc4)o3)C[C@H](c3ccc([N+](=O)[O-])cc3)O2)cc1,inactive
12,C[C@@H]1CN([C@@H](C)CO)C(=O)c2cc(NC(=O)Nc3ccc(F)cc3)ccc2O[C@@H]1CN(C)Cc1ccc(Cl)c(Cl)c1,active
13,COc1ccc(CCN(C)CCCOc2ccc(S(=O)(=O)c3[nH]c4ccccc4c3C(C)C)cc2)cc1OC,active
14,CN(Cc1ccc(/C=C/C(=O)Nc2ccc(-c3cccs3)cc2N)cc1)CC12CC3CC(CC(C3)C1)C2,inactive
15,Cc1ccc(S(=O)(=O)Nc2ccc3c(c2)C(=O)N([C@H](C)CO)C[C@@H](C)[C@@H](CN(C)C(=O)C2CCCCC2)OCCCC[C@H](C)O3)cc1,inactive
16,COc1ccc([Si](C)(C)[C@H]2[C@H](CCO)O[C@@]3(C(=O)N(Cc4cccc(N5C(=O)c6cccc7cccc5c67)c4)c4ccccc43)[C@@H]2C)cc1,inactive
17,CCS(=O)(=O)N1C[C@]2(CN(C2)C(=O)c2ccc3c(c2)OCO3)c2c(n(c3cc(ccc23)OC)C)[C@@H]1CO,inactive

row,Compound,cytotoxicity call
1,C[C@@H]1CN([C@H](C)CO)C(=O)Cc2cc(NC(=O)Nc3ccc(C(F)(F)F)cc3)ccc2O[C@@H]1CN(C)C(=O)Nc1ccc(C(F)(F)F)cc1,active
2,C[C@H]1CN([C@@H](C)CO)C(=O)c2cc(NC(=O)Nc3ccc(F)cc3)ccc2O[C@@H]1CN(C)Cc1ccc(-c2ccccc2)cc1,inactive
3,C[C@@H]1CN([C@@H](C)CO)C(=O)c2cc(NS(=O)(=O)c3cccs3)ccc2O[C@@H](C)CCCCO[C@H]1CN(C)C(=O)Cc1ccccc1,inactive
4,COc1ccc([Si](C)(C)[C@H]2[C@H](CCn3cc(CCO)nn3)O[C@@]3(C(=O)N(Cc4cccc(N5C(=O)c6cccc7cccc5c67)c4)c4ccccc43)[C@@H]2C)cc1,inactive
5,C[C@@H]1CN([C@@H](C)CO)C(=O)Cc2cc(NC(=O)Nc3ccc4c(c3)OCO4)ccc2O[C@@H]1CN(C)Cc1ccc(Cl)c(Cl)c1,inactive
6,C[C@@H]1CN([C@@H](C)CO)C(=O)c2cc(NC(=O)C3CC3)ccc2O[C@H]1CN(C)S(=O)(=O)c1ccccc1,inactive
7,COc1ccc(NC(=O)N(C)C[C@H]2Oc3c(NC(=O)Nc4ccc(C(F)(F)F)cc4)cccc3C(=O)N([C@@H](C)CO)C[C@H]2C)cc1,inactive
8,COc1ccc(CN(C)C[C@H]2OCCCC[C@H](C)Oc3ccc(NC(=O)Nc4ccc(C(F)(F)F)cc4)cc3C(=O)N([C@@H](C)CO)C[C@H]2C)cc1,active
9,COc1ccc(S(=O)(=O)Nc2ccc3c(c2)CC(=O)N([C@H](C)CO)C[C@H](C)[C@@H](CN(C)Cc2ccc(Cl)c(Cl)c2)O3)cc1,inactive
10,Cc1noc(C)c1NC(=O)Nc1cccc2c1O[C@@H](CN(C)S(=O)(=O)c1ccccc1)[C@H](C)CN([C@@H](C)CO)C2=O,inactive
11,C[C@H]1CN([C@@H](C)CO)C(=O)Cc2cc(NC(=O)CCCCCC(=O)Nc3ccccc3N)ccc2O[C@H]1CN(C)Cc1ccc(-c2ccccc2)cc1,inactive
12,COC(=O)c1c(CC[C@@H](CO)NC(=O)N[C@@H](Cc2ccccc2)Cn2cc(-c3ccccn3)nn2)oc(C(=O)N2CCOCC2)c1C(=O)OC,inactive
13,C=CCNC(=O)[C@H]1[C@@H]2C(=O)O[C@@H](c3ccccc3)[C@@H](c3ccccc3)N2[C@@H](c2ccc(O)cc2)[C@]12C(=O)Nc1ccc(C#Cc3ccc(OC)cc3)cc12,inactive
14,C[C@H]1CCCCO[C@@H](CN(C)Cc2ccccc2)[C@@H](C)CN([C@@H](C)CO)C(=O)c2cc(NC(=O)c3ccncc3)ccc2O1,inactive
15,COCC(=O)N1C[C@@H](C)[C@H](OC)CN(C)C(=O)c2ccc(NC(=O)c3ccc(F)cc3)cc2OC[C@@H]1C,inactive
16,COc1ccc(NC(=O)Nc2ccc3c(c2)CC(=O)N([C@H](C)CO)C[C@H](C)[C@H](CN(C)Cc2ccc(Oc4ccccc4)cc2)O3)cc1,inactive
